A selection: hits, their analogues and other compounds. The true share with any hit is near 1.7%.
HEK293 tox: cytotoxic in the GLP-1 receptor inverse agonist counter-screen; HEK293 cAMP-luciferase reporter cells, luminescence, 24 h; Potency, µM (series often up to 38.3 µM), for the others: at the top dose activity change, negative = inhibition, actives largely listed as inhibitors; 410,000 compounds, 0.13% hits; AID 624418;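 note: loss of luciferase light is scored as toxicity; % is set by controls: 0 for no effect and ±100 for the full control effect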
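Compound-treated cells are incubated 24 hr at 37 deg C under 5% CO2 after a 12 hour attachment period, then luciferase detection reagent is added and luminescence is measured following 12 min at room temperature; lowered signal indicates toxicity.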
RGS4 inh: human RGS4 inhibition; Potency, µM (top dose mostly 114 µM), without a hit: at the highest dose activity change, negative = inhibition, hits mostly inhibitors; 390,000 compounds, 0.039% hits; Transcreener GDP fluorescence polarization, RGS4-accelerated GTP hydrolysis; note: % is set by controls: 0 for no effect and ±100 for the full control effect; nearly all actives have a fitted effect of over 75% in size
Target sequence (P49798 whole entry, looked up): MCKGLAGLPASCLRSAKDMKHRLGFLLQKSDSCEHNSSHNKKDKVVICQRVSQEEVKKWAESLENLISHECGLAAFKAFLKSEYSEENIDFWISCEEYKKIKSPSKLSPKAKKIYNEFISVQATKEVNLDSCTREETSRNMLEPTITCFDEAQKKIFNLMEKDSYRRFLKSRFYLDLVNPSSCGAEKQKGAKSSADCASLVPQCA
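MLSMR compounds (23 nl, pin-transferred) preincubated 10 min at room temperature with a 500nM (2x) first reagent, then RGS4 at 900nM (2x) plus Transcreener GDP mix added; fluorescence polarization (620/688 nm) read before and after 90 min at 30 °C.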
PTHR1 ag: PTHR1 (human) receptor agonism; HEK293 GP2 PTHR1 cells, GloSensor cAMP luminescence, 1 h; Potency, µM (series often up to 115 µM), without a hit: top-dose activation, actives largely listed as activators; AID 743266; 410,000 compounds, 0.075% hits; note: nearly all actives have a fitted effect of over 55% in size
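HEK-293-derived GP2 cells expressing PTHR1 and a GloSensor cAMP reporter, 3,000/well, plated overnight, given luciferin plus IBMX (each 0.5 mM as added) for 1 h at 37 °C, then compound for 1 h at 37 °C. Luminescence was read after 15 min at room temperature.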
GLP-1R inv ag: acts as inverse agonist at human GLP-1 receptor. P43220. HEK293 GLP-1R CRE-luciferase, luminescence, 24 h; GLP-1R form is constitutively active. Potency, µM (top dose mostly 38.3 µM), for inactives: at the top dose activity change, negative = inhibition, actives largely listed as inhibitors. 410,000 compounds, 1.6% hits. AID 624417; note: % is set by controls: 0 for no effect and ±100 for the full control effect; nearly all actives have a fitted effect of over 55% in size
Target sequence (P43220 whole entry, looked up): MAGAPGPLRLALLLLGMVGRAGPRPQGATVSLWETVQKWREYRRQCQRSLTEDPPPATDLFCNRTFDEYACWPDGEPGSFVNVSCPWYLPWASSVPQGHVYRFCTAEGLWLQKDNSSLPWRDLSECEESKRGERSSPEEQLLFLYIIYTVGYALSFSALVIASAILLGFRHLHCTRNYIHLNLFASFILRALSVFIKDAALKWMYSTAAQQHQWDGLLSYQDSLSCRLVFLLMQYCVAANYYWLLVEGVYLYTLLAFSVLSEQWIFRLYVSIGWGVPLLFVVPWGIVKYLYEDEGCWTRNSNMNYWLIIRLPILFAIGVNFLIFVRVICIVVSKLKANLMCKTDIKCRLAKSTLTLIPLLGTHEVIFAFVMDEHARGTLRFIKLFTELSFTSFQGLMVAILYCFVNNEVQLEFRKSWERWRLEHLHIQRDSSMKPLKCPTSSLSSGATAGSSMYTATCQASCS
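Assay principle: reduced luminescence from a cAMP-responsive reporter in HEK293 cells co-expressing a constitutively active GLP-1R. Conditions: 24 hr compound incubation, 37 deg C, 5% CO2.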
GLP-1R agonist: activates the human GLP-1 receptor; P43220; HEK293 GLP-1R CRE-luciferase, luminescence, 4-6 h; cells express a hypersensitive GLP-1R form; Potency, µM (series often up to 45.6 µM), without a hit: at the highest dose activation, most hits filed as activators; 380,000 compounds, 0.007% hits; AID 624172; note: % of control where 0% means no effect
An asterisk follows results filed as active; ! = not active in a repeat; [ ] = dose if it differs, or a comment. Calls come from the whole dose curve; as a rule, active = well fitted curve in the direction sought with a large enough effect; inconclusive = small, poorly fitted or top-dose-only effect, or another doubt; inactive = no such curve, though single readings can be large; an effect the other way counts as inactive or inconclusive. Potency is the fitted concentration of half-maximal effect.

`Cc1ccc(C)c(N(CC(=O)Nc2cc(Cl)ccc2Oc2ccccc2)S(C)(=O)=O)c1` gave HEK293 tox -2%, RGS4 inh -13%, PTHR1 ag -18%[57.5 µM], GLP-1R inv ag 5µM* and GLP-1R agonist -8%.
CCc1ccc2[nH]c(=O)c(CN(CCN(C)C)C(=O)Nc3ccccc3OC)cc2c1 was read as HEK293 tox -14%, RGS4 inh 2%, PTHR1 ag -7%[57.5 µM], GLP-1R inv ag inconclusive and GLP-1R agonist 11%.
Screening S=C1NC[C@H](CC2CCCCC2)N1CC1CCCCC1 returned HEK293 tox 5.6µM*, RGS4 inh -16%, PTHR1 ag -65%, GLP-1R inv ag 4.5µM* and GLP-1R agonist 1%.
`CCCNC(=O)C1(C)CCCN(Cc2ccc(-c3ccccn3)cc2)C1` (stereo not given) gave HEK293 tox 9%, PTHR1 ag 21%, GLP-1R inv ag -21% and GLP-1R agonist 3%.
For C/C(=N\NC(=O)c1n[nH]c2c1CCC2)c1ccco1 the results were HEK293 tox 13%, RGS4 inh 4%, PTHR1 ag -24%, GLP-1R inv ag 1.8µM* and GLP-1R agonist -6%.
For Cc1sc(NC(=O)c2ccco2)c(C(c2cccnc2)N2CCC(C)CC2)c1C (stereo not given) the results were HEK293 tox -28%, RGS4 inh -21%, PTHR1 ag -23%, GLP-1R inv ag 8.9µM* and GLP-1R agonist -3%.
For O=C(C(Cc1ccccc1)N1C(=O)c2ccccc2C1=O)N1c2ccccc2CCc2ccccc21 (stereo not given) the results were HEK293 tox 6%, RGS4 inh 8%, PTHR1 ag inactive, GLP-1R inv ag 13µM* and GLP-1R agonist -1%.
Screening COc1ccc(/C=C/C(=O)Nc2ccncc2)cc1OC returned HEK293 tox -5%, RGS4 inh 15%, PTHR1 ag inactive, GLP-1R inv ag 1% and GLP-1R agonist 29%.
For CC(=O)Nc1ccc(C2=NOC(C)(C)C(=O)N2Cc2cccc(C#N)c2)cc1 the results were HEK293 tox 8%, PTHR1 ag -29%, GLP-1R inv ag 30% and GLP-1R agonist 1%.
Screening Cc1ccc(-c2ccc(/C=N/NC(=O)Cc3nnc(N)s3)o2)cc1Cl returned HEK293 tox -2%, RGS4 inh -21%, PTHR1 ag -2%, GLP-1R inv ag inconclusive and GLP-1R agonist 2%.
`CC/C=C(\C(=O)N[C@H]1C(=O)N2C(C(=O)OCOC(=O)C(C)(C)C)=C(COC(N)=O)CS[C@H]12)c1csc(N)n1` gave GLP-1R agonist 0%.
`CCCCNC(=O)C1C(c2ccc(C(F)(F)F)cc2)=Nc2ccccc2N1C(=O)c1ccc2nc(C)[nH]c2c1` (stereo not given) gave HEK293 tox 10%, PTHR1 ag inactive and GLP-1R inv ag inconclusive.
`COC(=O)c1ccc(NC(=O)N2CCc3c([nH]c4ccccc34)C2c2ccc(C)cc2)cc1` (stereo not given) gave HEK293 tox -17%, RGS4 inh 8%, PTHR1 ag inconclusive and GLP-1R inv ag 4.5µM*.
For COc1cc(OC)nc(-n2ncc(Br)c(Br)c2=O)n1 the results were HEK293 tox 3.2µM*, RGS4 inh -21%, PTHR1 ag -30%, GLP-1R inv ag inconclusive and GLP-1R agonist -5%.
Screening CCOc1ccccc1CNC(=O)C1CCN(S(=O)(=O)c2ccc3[nH]c(=O)ccc3c2)CC1 returned HEK293 tox -1%, RGS4 inh 1%, PTHR1 ag inactive, GLP-1R inv ag 7% and GLP-1R agonist 4%.
CCOC(=O)C1=C(C)NC(C)=C(C(=O)OCC)C1C(=O)OCC(=O)NCc1ccco1 was read as HEK293 tox -5%, RGS4 inh -19%, PTHR1 ag inactive, GLP-1R inv ag -34% and GLP-1R agonist 10%.
CC1=CC(C)(C)N2C(=O)C3(N=C(N)NC(Nc4ccccc4)=N3)c3cc(C)cc1c32 (stereo not given) was read as HEK293 tox inconclusive, RGS4 inh -8%, PTHR1 ag inactive, GLP-1R inv ag 3.5µM* and GLP-1R agonist 0%.
`CCOc1ccc(OCC)c(NC(=O)CN(C)S(=O)(=O)c2ccc3c(c2)CCCC(=O)N3)c1` gave HEK293 tox -11%, RGS4 inh -19%, PTHR1 ag -15%, GLP-1R inv ag -27% and GLP-1R agonist -4%.
`CCN1CCN(c2ccc(NC(=O)c3ccc4c(c3)OCCO4)cc2C)CC1` gave HEK293 tox -5%, RGS4 inh -3%, PTHR1 ag -19%, GLP-1R inv ag 6.3µM* and GLP-1R agonist 7%.
Screening COc1ccc(C(=O)CC(Sc2ccccc2N)c2ccc(OC)cc2)cc1 (stereo not given) returned HEK293 tox 1%, PTHR1 ag -11%, GLP-1R inv ag inconclusive and GLP-1R agonist -2%.
For N#C/C(=C\c1ccc(O)c(O)c1)C(=O)NCCc1ccccc1 the results were HEK293 tox -26%, RGS4 inh 19µM*!, PTHR1 ag -6%, GLP-1R inv ag inconclusive and GLP-1R agonist inconclusive.
For CC1=C(C(=O)NC(C)c2ccccc2)C2(CCC(C)CC2)OC1=O (stereo not given) the results were HEK293 tox -18%, RGS4 inh 15%[56.9 µM], PTHR1 ag inactive, GLP-1R inv ag -17% and GLP-1R agonist 9%.
For COc1ccc(CN2CCN(Cc3nc4ccccc4s3)CC2CCO)c(C)c1C (stereo not given) the results were HEK293 tox inconclusive, RGS4 inh -1%, PTHR1 ag -50%, GLP-1R inv ag 7.9µM* and GLP-1R agonist 7%.
Screening COc1ccc(CN(C(=O)c2cnccn2)C(C(=O)Nc2ccc(F)cc2)c2ccccc2)cc1 (stereo not given) returned HEK293 tox -17%, RGS4 inh -13%, PTHR1 ag inactive, GLP-1R inv ag 5.6µM* and GLP-1R agonist 0%.
`Cc1cc(OCc2cc(C(=O)N(C)Cc3ccccn3)no2)cc(C)c1Cl` gave HEK293 tox 2%, RGS4 inh -11%, PTHR1 ag -34%, GLP-1R inv ag 2µM* and GLP-1R agonist 0%.
Screening O=C(Nc1cccc(O)c1)c1cc(-c2ccc3c(c2)OCO3)on1 returned HEK293 tox -9%, RGS4 inh -17%, PTHR1 ag -92%, GLP-1R inv ag 10µM* and GLP-1R agonist -7%.
CCOC(=O)C1(Cc2ccc(OC)cc2)CCN(C(=O)c2ccc3[nH]ccc3c2)CC1 was read as HEK293 tox -12%, RGS4 inh 9%, PTHR1 ag -32%, GLP-1R inv ag 4.5µM* and GLP-1R agonist 1%.
Screening CCOC(=O)C1(C#N)C(=O)CSC1=Nc1ccccc1Cl (stereo not given) returned HEK293 tox 1%, PTHR1 ag inactive, GLP-1R inv ag 0% and GLP-1R agonist 1%.

Bioassay records (PubChem BioAssay)
